# Sampled rows, rich in hits. Any-hit rate of the full collection: about 3.3%.
# Tau filament bind = tau filament binding; P10636; recombinant tau filaments, thioflavin S fluorescence, 15 h; filaments grown with octadecylsulfate alongside compound; Potency, µM (top dose mostly 57.1 µM); 2% of 71,000 active; AID 596;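 also: actives lower thioflavin S fluorescence by blocking filaments or displacing dye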
# Target sequence (P10636 whole entry, looked up): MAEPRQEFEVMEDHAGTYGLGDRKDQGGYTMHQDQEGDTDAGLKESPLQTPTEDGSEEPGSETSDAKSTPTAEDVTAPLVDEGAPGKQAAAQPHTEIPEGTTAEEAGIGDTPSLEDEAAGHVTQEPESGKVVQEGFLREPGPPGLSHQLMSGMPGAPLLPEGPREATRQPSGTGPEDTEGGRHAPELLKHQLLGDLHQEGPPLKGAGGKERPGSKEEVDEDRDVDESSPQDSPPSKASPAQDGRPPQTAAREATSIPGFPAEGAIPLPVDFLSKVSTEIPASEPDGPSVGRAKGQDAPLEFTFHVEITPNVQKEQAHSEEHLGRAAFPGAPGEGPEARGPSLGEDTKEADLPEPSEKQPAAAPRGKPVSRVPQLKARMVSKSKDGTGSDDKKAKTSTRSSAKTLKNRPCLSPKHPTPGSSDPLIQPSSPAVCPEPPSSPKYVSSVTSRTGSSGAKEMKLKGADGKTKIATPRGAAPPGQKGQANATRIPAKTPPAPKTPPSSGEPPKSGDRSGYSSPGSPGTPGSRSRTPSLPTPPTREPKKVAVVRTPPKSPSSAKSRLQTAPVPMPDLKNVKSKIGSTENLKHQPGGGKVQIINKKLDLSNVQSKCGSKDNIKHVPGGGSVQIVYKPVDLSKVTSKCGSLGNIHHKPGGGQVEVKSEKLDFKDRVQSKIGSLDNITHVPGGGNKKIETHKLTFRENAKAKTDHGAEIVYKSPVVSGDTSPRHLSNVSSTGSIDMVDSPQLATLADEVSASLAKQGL
#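 Assay mix: 1 uM His-tagged tau, 30 uM sodium octadecylsulfate, thioflavine S dye in HEPES/NaCl/DTT buffer. Compound is added prior to the inducer. Fluorescence after 15 h at 37 C.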
# 15-hLO inh = blocks human 15-lipoxygenase activity | P16050 | purified 15hLO-1, xylenol orange hydroperoxide absorbance | Potency, µM (top dose mostly 57.1 µM), hits mostly inhibitors | 1.4% of 74,000 active | AID 887; also: nearly all actives have a fitted effect of over 55% in size
#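 Purified human 15hLO-1 (40 nM final) in 25 mM Hepes pH 7.5, 0.01% Triton X-100 was preincubated with compound 15 min at room temperature, then reacted 6 min with 50 uM arachidonic acid; hydroperoxide detected by Fe-XO, 573/405 nm absorbance ratio.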
# Hsp90 Hop PPI = changes Hsp90-Hop TPR2A binding signal, up or down | 0.44% of 71,000 active | Potency, µM (top dose mostly 57 µM) | AlphaScreen TPR2A-His6 binding biotin-Hsp90 C-terminal peptide; active = well fitted curve in either direction with a large enough effect; inconclusive = small, poorly fitted or top-dose-only effect, or another doubt
# Pol III holo inh = inhibitors of bacterial DNA polymerase III holoenzyme | reconstituted DNA polymerase III holoenzyme replication, biochemical | Potency, µM (series often up to 57.1 µM) | 0.25% of 71,000 active | AID 603
#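 Reconstituted *E. coli* holoenzyme (0.35 nM Pol III, 1 nM beta, 154 nM SSB, 2 nM primase) was preincubated with compound for 15 min at RT. Synthesis on 1.4 nM ssM13Gori ran 35 min, then was stopped with PicoGreen/EDTA and read as dsDNA fluorescence.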
# YjeE inh = displaces an ADP probe from E. coli YjeE (TsaE); purified YjeE enzyme, qHTS inhibition assay; Potency, µM; 0.05% of 71,000 active; AID 605
#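 Purified YjeE (10 uM) with BODIPY Texas Red-labeled ADP probe (2 uM); compounds pin-transferred, 15 min at room temperature. Binding inhibition read as decreased fluorescence polarization; ADP titration as control.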
# Numbers stand for hits; - = inactive; ? = inconclusive; . = no result shown; ! = repeats disagree; [ ] = remark or other dose. Unless noted, calls follow the shape of the dose curve; as a rule, active = well fitted curve in the direction sought with a large enough effect; inconclusive = small, poorly fitted or top-dose-only effect, or another doubt; inactive = no such curve, though single readings can be large; an effect the other way counts as inactive or inconclusive.
SMILES,Tau filament bind,15-hLO inh,Hsp90 Hop PPI,Pol III holo inh,YjeE inh
C[n+]1cc2c3c(ccc2c2ccc4cc5c(cc4c21)OCO5)OCO3,?,10µM,-,31.6µM!,-
COCCN1CCn2c(nc3cc(NC(=O)c4ccc(OC)cc4)ccc32)C1,25.1µM,?,-,-,-
O=C(Oc1cccc2cccnc12)c1ccc(Br)o1,-,-,25.1µM,-,-
O=C(Nc1ccc2c(c1)nc1n2CCN(Cc2ccccc2)C1)c1cccs1,-,-,-,-,-
Oc1ccc(CN2CCCc3ccccc32)c2cccnc12,-,-,3.16µM,-,-
Clc1ccc(Sc2oc(/C=N/n3cnnc3)cc2Br)cc1,5.01µM,-[11.4 µM],-[11 µM],-[11.4 µM],-
COC(=O)C1=C(C)NC(C)=C([N+](=O)[O-])[C@H]1c1ccccc1C(F)(F)F,31.6µM,-,-,-,-
COc1ccc(OC)c(NC(=O)C2CCCN(S(=O)(=O)c3c(C)noc3C)C2)c1 (stereo not drawn),25.1µM,-,-,-,-
CNc1nn(-c2cccc(Cl)c2)nc1N,15.8µM,-,-,-,-
CCN(CC)c1nc(C#N)cc(-c2ccc(OC)cc2)n1,12.6µM,-,25.1µM,-,-
COc1ccc(N2CCN(C(=O)C(Cc3ccccc3)n3cccc3)CC2)cc1 (stereo not drawn),12.6µM,25.1µM,?,-,-
CCOC(=O)c1ccc(N2CSC3=C(C#N)C(c4cccs4)CC(=O)N3C2)cc1 (stereo not drawn),-,12.6µM,-[2.3 µM],-,-
O=C(O)c1ccc(NS(=O)(=O)c2cccc3ccccc23)cc1,.,-,.,.,.
COC(=O)C1=C(C)NC(C)=C([N+](=O)[O-])[C@@H]1c1ccccc1C(F)(F)F,31.6µM,-,-,-,-
O=C(c1ccccc1)c1ccc(N2CCOCC2)c(F)c1,-,31.6µM,-,-,-
CO/N=C\[C@@H](NS(=O)(=O)c1ccc(C)cc1)[C@H](C)/C=C\CC(=O)OC,.,-[11.4 µM],.,.,.
CN(C)CCNc1c2c(c(C#N)c3nc4ccccc4n13)CCCC2,-,-,-,-,-
O=C(O)c1cc2c(cc1S(=O)(=O)O)[C@H]1[C@@H]([C@H]3[C@H]2[C@@]2(Cl)C(Cl)=C(Cl)[C@]3(Cl)C2(Cl)Cl)[C@]2(Cl)C(Cl)=C(Cl)[C@@]1(Cl)C2(Cl)Cl,-[11.4 µM],5.01µM,-[11 µM],-[11.4 µM],-
COCCN1CCn2c(nc3cc(NC(=O)NC4CCCCC4)ccc32)C1,25.1µM,-,?,-,-
O=C(c1ccccc1)c1cc(F)c(N2CCOCC2)cc1Cl,.,-,.,.,.
CCCCC[C@H](CC(=O)NO)C(=O)N[C@@H](C(=O)N1CCC[C@H]1CO)C(C)C,-,-,?,-,-
COc1ccc(CCNC(=O)C2CCC(CNc3c(N4CCCC4)c(=O)c3=O)CC2)cc1OC (stereo not drawn),.,-,.,.,.
C[C@@]12CC[C@@H]3[C@H](CCC4=CC(=O)CC[C@]43C)[C@@H]1CC[C@@H]2C(=O)Cn1cnc2c(=S)nc[nH]c21,-[11.4 µM],-[11.4 µM],-[11 µM],-[11.4 µM],-
Oc1cccc(C=NCc2ccccc2)c1O,.,5.01µM,.,.,.
O=C(C(Cc1ccccc1)n1cccc1)N1CCCCC1 (stereo not drawn),-,-,-,-,-
SMILES,Tau filament bind,15-hLO inh,Hsp90 Hop PPI,Pol III holo inh,YjeE inh
CS(=O)(=O)Nc1cccc(-c2nccc(-n3ccnc3)n2)c1,-,20µM,-,-,-
CO[C@H]1COC(=O)C/C=C\[C@H](C)COC(=O)[C@@H](C)NC(=O)C/C=C\[C@@H]1C,.,-[11.4 µM],.,.,.
CC1=C(/C=C/C(C)=C/C=C/C(C)=C/C=O)C(C)(C)CCC1,5.01µM,?,-,-,-
CCCCn1c(SCc2ccc(C(=O)OC)o2)nc2cc(S(N)(=O)=O)ccc21,-,-,-,-,-
O=C(O)C[C@@H]1CCCc2ccccc2[C@H]1O,-,-,-,-,-
CCOc1ccc(-c2cc(C(=O)N/N=C/c3ccc(O)c(OC)c3)[nH]n2)cc1,.,-,.,.,.
C=CC[C@@H]1C=C[C@H](O/N=C2\c3cc(OC)ccc3O[C@H](c3cccc(OC)c3)[C@H]2O)[C@H](CO)O1,.,-[11.4 µM],.,.,.
Cn1c(NCc2ccco2)nc2ccccc21,15.8µM,-,-,-,-
CCCCc1c(C)nn(-c2nnc3c4ccccc4n(CC)c3n2)c1C,2µM,-,-,-,-
COc1cc([C@H](O)C(=O)O)ccc1O,-,-,-,-,-

# Bioassay records as filed in PubChem BioAssay.
